# TLR4-MyD88 BLA: blocks binding of human TLR4 to MyD88; inhibition, % at 8.4 µM; HeLa CL3-4 TLR4/MyD88 BLA complementation, FRET ratio; 200,000 compounds, 0.18% hits; O00206+Q99836; in the data active = inhibition above about 25%;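 note: 0% = vehicle and 100% = reference inhibitor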
# NOD2 RIPK2 PPI: inhibitors of human NOD2-RIPK2 interaction; inhibition, % at 4.98 µM; 360,000 compounds, 0.38% hits; CHO BLA complementation NOD2-RIPK2, CCF4 ratio; in the data active = inhibition above about 21%;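 note: 0% = vehicle only and 100% = reference blocker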
# Myeloid diff MLP: compounds promoting myeloid differentiation | ER-HoxA9 myeloid progenitors, lysozyme-GFP differentiation, flow cytometry | calls only at 10 µM | 360,000 compounds, 1% hits;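 active = normalized GFP-positive differentiation at or above the plate's own cutoff, the solvent-only control mean plus 3 SD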;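 note: cells exposed to compound for four days before flow analysis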
# TLR9-MyD88 inh: inhibitors of human TLR9-MyD88 binding; CHO BLA complementation TLR9-MyD88, CCF4 FRET ratio; inhibition, % at 4.98 µM; Q9NR96+Q99836; 340,000 compounds, 0.21% hits;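 active = inhibition above the mean over all tested compounds plus 3 SD, cut at about 21% in these data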;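 note: 0% = DMSO only wells and 100% = clavulanate BLA inhibitor control wells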
# Target sequence (Q99836 whole entry, looked up): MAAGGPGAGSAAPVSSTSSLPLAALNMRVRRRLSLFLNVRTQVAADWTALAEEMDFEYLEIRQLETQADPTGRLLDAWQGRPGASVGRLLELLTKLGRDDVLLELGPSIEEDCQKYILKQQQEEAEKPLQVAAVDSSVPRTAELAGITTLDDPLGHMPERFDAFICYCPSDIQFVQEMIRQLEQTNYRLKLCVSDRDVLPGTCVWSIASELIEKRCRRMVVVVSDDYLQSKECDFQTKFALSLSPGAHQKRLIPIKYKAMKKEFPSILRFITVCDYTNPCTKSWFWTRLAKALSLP
# Target sequence (Q9NR96 whole entry, looked up): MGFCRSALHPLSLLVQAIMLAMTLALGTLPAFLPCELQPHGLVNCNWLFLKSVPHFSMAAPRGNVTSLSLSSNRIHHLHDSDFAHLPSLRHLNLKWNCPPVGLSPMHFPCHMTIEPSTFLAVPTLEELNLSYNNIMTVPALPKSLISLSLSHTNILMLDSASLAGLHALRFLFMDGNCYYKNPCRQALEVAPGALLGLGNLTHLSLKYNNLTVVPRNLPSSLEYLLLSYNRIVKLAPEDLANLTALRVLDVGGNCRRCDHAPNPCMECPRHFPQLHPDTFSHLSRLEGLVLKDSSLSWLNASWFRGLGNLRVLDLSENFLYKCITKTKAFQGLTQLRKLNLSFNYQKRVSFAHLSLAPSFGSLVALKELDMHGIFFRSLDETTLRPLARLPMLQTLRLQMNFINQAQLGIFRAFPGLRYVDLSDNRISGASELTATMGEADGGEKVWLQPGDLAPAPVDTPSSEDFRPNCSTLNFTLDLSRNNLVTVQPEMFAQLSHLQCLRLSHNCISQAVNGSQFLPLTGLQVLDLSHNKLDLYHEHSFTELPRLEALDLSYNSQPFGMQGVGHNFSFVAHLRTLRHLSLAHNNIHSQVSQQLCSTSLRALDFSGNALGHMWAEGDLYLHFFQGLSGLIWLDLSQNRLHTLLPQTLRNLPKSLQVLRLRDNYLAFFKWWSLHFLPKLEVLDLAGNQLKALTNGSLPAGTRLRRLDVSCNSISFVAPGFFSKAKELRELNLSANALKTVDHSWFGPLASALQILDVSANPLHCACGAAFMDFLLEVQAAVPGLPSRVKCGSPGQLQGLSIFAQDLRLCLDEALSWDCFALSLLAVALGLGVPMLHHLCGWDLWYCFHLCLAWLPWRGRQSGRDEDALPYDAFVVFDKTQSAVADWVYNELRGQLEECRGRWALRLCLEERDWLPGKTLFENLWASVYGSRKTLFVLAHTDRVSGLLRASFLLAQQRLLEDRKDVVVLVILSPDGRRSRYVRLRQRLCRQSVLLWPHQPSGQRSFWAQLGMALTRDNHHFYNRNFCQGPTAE
# ABCB6 inh MLPCN: inhibitors of human ABC transporter ABCB6. Q9NP58. K562-ABCB6 porphyrin accumulation, flow cytometry, 1 h; hits give low values. fluorescence ratio to DMSO, % at 10 µM. 360,000 compounds, 0.19% hits;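 active = fluorescence ratio to DMSO below 75%, the collection mean minus 3 SD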;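 note: signal is porphyrin accumulated inside mitochondria; 100% equals median channel fluorescence of DMSO control wells; lower ratio means ABCB6 inhibition with less porphyrin fluorescence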
# Myeloid diff: compounds promoting myeloid differentiation. ER-HoxA9 myeloid progenitors, GFP/Mac1 double-positive flow. AID 651706. shares compounds with Myeloid diff MLP. 2,300 compounds, 2% hits. calls only;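 active = share of green or green-and-red cells above 9 and 9% in run 1 or 4 and 3% in run 2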
# GFP autofluor: flagged as fluorescent in myeloid differentiation counter-screen; shares compounds with Myeloid diff MLP; ER-HoxA9 myeloid progenitors, no estrogen, GFP autofluorescence flow cytometry; vehicle wells 0%, positive control 100%; fluorescence response, % (test concentration not listed); 2,300 compounds, 7.4% hits; AID 651707;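 active = over 5% cells positive for green fluorescent reporter, or over 2% positive for both it and APC stain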;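 note: range taken on the double positive population between DMSO and positive control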
# An asterisk follows results filed as active; i = inactive; ? = inconclusive; · = no result shown; + = active, no number. Hits are enriched below; roughly 1.7% of the tested compounds scored in any of these assays.
SMILES,TLR4-MyD88 BLA,NOD2 RIPK2 PPI,Myeloid diff MLP,TLR9-MyD88 inh,ABCB6 inh MLPCN,Myeloid diff,GFP autofluor
CC(C)CN(C(=O)c1ccc([N+](=O)[O-])s1)c1c(N)n(Cc2ccccc2)c(=O)[nH]c1=O,·,-11.2,+,1.2,108.0,i,0.7
CCN(CC)C(=O)CSc1nnc(SC(C)C(=O)NC2CC2)s1 (centres undefined),·,7.0,i,-9.2,98.0,i,0.0
C=CCNC(=O)COc1ccc(N(C)S(=O)(=O)c2ccc(NC(C)=O)cc2)cc1,5.7,2.3,i,-8.1,100.0,i,0.4
Cc1cccc(C(=O)N/N=C/c2ccc(OC3CSC3)cc2)c1,8.0,1.1,i,2.6,83.0,i,3.2
O=C(NCc1cccs1)c1ccc(CS(=O)(=O)c2ccc(Cl)cc2)o1,-1.4,-0.8,+,4.6,101.0,i,0.0
Fc1ccc(-c2cn3cc(C(F)(F)F)cc(Cl)c3n2)cc1,-0.9,-2.7,i,-0.1,88.0,·,·
CC(CCc1ccccc1)NC(=O)c1nnc(Cc2ccc(Cl)cc2)o1 (centres undefined),5.5,-32.1,i,-13.9,104.0,i,0.0
Cc1cccc(N2CCN(C(=O)NCc3ccc(Cl)cc3)CC2)c1,-11.1,-6.9,i,-8.9,98.0,i,0.0
CCn1ncc(C2=NOC(C(=O)Nc3cc(OC)c(Cl)cc3OC)C2)c1C (centres undefined),0.9,-8.4,i,1.1,100.0,i,0.0
O=C1CN(C(=O)COC(=O)CCSc2ccccc2Cl)c2ccccc2N1,7.2,5.5,+,2.0,96.0,i,0.0
C=CCOC(=O)C1=C[C@@H](c2coc3ccccc3c2=O)C[C@@H](OCCCCO)O1,·,-9.9,i,1.0,96.0,i,0.0
CC1=C(C(=O)OC(C)C)C(c2cccs2)N2C(=O)CCSC2=N1 (centres undefined),12.2,-9.4,i,-0.2,97.0,i,0.2
COc1ccc(OC)c(N(/C(N)=N/c2nc(C)cc(C)n2)S(=O)(=O)c2ccc(NC(C)=O)cc2)c1,·,-10.4,i,-12.5,89.0,·,·
O=C(NNC(=O)C1CCCO1)c1ccc(F)cc1 (centres undefined),-6.9,-0.3,i,-6.1,108.0,·,·
Cc1cc(NC(=O)CN2CCC(n3nnc4cc(C(F)(F)F)ccc43)CC2)no1,13.2,-3.0,+,-0.3,86.0,i,0.0
COC(=O)C1=C(C)N=C2SCCC(=O)N2C1c1cccs1 (centres undefined),12.6,-13.0,i,0.6,102.0,·,·
COc1cc(O)oc1C=Nc1ccccc1,-0.2,-3.6,+,3.4,101.0,i,0.3
Cc1cc(N2CCN(C(=O)c3[nH]c(C(F)(F)F)nc3-c3ccccc3)CC2)c2ccccc2n1,·,1.7,i,·,98.0,i,82.1*
CCOc1ccccc1NC(=O)CN1CCCCCC1,·,3.0,i,-2.1,101.0,·,·
COc1cc(NC(=NS(=O)(=O)c2ccccc2)c2ccccc2)ncn1,·,5.5,i,3.5,101.0,·,·
Cc1ccc(-c2nc(SCC(=O)NCC3CCCO3)c(-c3ccc(C)cc3)[nH]2)cc1 (centres undefined),4.9,-7.3,i,-5.1,97.0,i,0.0
Cc1ccc(S(=O)(=O)N2CCN(C(=O)c3sccc3-c3ccccc3)CC2)cc1,·,-0.5,i,-1.6,99.0,·,·
COc1ccccc1COc1ccc2c(C)c(CC(=O)O)c(=O)oc2c1C,·,5.1,i,0.4,105.0,·,·
O=C(CN1CCN(Cc2ccccc2)CC1)N/N=C/c1cccnc1,·,2.8,i,1.9,101.0,·,·
O=C(CCSc1ccc(Cl)cc1)Nc1cccnc1,4.7,-0.5,i,5.7,99.0,·,·
SMILES,TLR4-MyD88 BLA,NOD2 RIPK2 PPI,Myeloid diff MLP,TLR9-MyD88 inh,ABCB6 inh MLPCN,Myeloid diff,GFP autofluor
O=C(NC1CCCCC1)C(c1ccnc2ccccc12)n1c(=O)c(-c2ccco2)nc2ccccc21 (centres undefined),·,-5.1,i,·,·,·,·
CCCC(=O)Nc1ccccc1-c1nnc(SCC)[nH]c1=O,·,-14.0,i,-1.8,96.0,·,·
CC1CCCC(C)N1S(=O)(=O)c1ccc(Cl)cc1 (centres undefined),·,5.1,i,-8.4,92.0,·,·
COc1cc(C(=O)NCCC(=O)NCc2c(F)cc(F)cc2F)cc(OC)c1OC,·,-1.8,i,-1.8,98.0,i,0.0
COc1cccc(Oc2ccc(C(F)(F)F)cc2NC(=O)CN2C(=O)NC3(CCCC3)C2=O)c1,·,-4.0,i,6.1,95.0,·,·
O=C(COC(=O)CCC(=O)c1cccs1)NC(=O)c1ccc(OC(F)F)cc1,1.9,-3.0,i,0.6,100.0,·,·
Cc1nc2c(oc3ccccc32)c(=O)o1,7.2,-14.2,+,-4.1,99.0,i,0.0
N#CCC(CNc1ncc(C(F)(F)F)cc1Cl)OC(=O)c1cccc([N+](=O)[O-])c1 (centres undefined),17.0,-19.0,i,0.2,100.0,i,1.0
O=C1CC2(CCOCC2)Oc2ccc3ccccc3c21,·,7.5,i,6.3,101.0,·,·
O=C(CSc1nc2ccc(F)cc2c(=O)n1-c1ccccc1)Nc1ccc2c(c1)CCC2,·,-0.6,+,·,i,i,0.0
CC(/C=N/NC(=O)c1cccnc1)=C\c1ccco1,8.9,-1.4,i,3.9,104.0,i,0.0
COc1ccc(NC(=O)Nc2ccccc2SC)cc1,1.7,-8.4,i,3.9,97.0,·,·
O=C(NCC1CCCCC1)C12CN(Cc3ccccc3)CC1C(c1cccc([N+](=O)[O-])c1)=NO2 (centres undefined),-15.8,-6.7,+,-9.3,94.0,i,0.0
COc1ccc(C(CNC(=O)COc2ccccc2C#N)N2CCOCC2)cc1 (centres undefined),1.2,-5.5,+,-3.8,100.0,i,0.0
Cc1ccc(N2CC(C(=O)NC3CC3)CC2=O)cc1Cl (centres undefined),·,-3.6,i,0.9,109.0,·,·
C#CC[N+]1(CC#Cc2ccccc2)CCCCC1,0.2,2.1,i,-6.7,97.0,·,·
CCN1/C(=C/c2ccc3cc(C)ccc3[n+]2CC)Sc2cc(C)ccc21,5.2,16.5,?,-13.0,i,·,·
O=C(Nc1ccccc1N1CCOCC1)c1ccc([N+](=O)[O-])o1,·,-1.5,i,-6.3,95.0,i,0.0
C[C@@H]1CC[C@@]2(O[C@@H](CCO)C[C@H](O)[C@H]2O)O1,·,-2.1,i,-4.7,101.0,·,·
O=C(N/N=C/c1cccnc1)c1cccc(NC(=O)c2ccccc2Cl)c1,·,-4.6,+,-6.4,90.0,i,0.0
CCOc1ccc(-n2c(COc3ccc(C)cc3)nnc2SCC(N)=O)cc1,1.0,-3.9,i,-14.3,97.0,i,0.4

# Screening data as filed in PubChem.
